Experimental data published in PubChem BioAssay (Tox21).
Unmarked numbers belong to inactive results. Records with an inconclusive call do not appear. Entries that show only a call come without a potency. Active and inactive are the calls of the source. Unless noted, calls come from the whole dose curve.

Tests used:
[1] = Nuclear factor erythroid 2-related factor 2/antioxidant responsive element (Nrf2/ARE) small molecule agonists: qHTS cell viability counter screen in human keratinocytes (AID 1919968; active = well fitted curve in the direction sought with a large enough effect in the repeat runs; an effect the other way counts as inactive or inconclusive; note: nearly all actives have a fitted effect of over 55% in size; note: potency is the fitted concentration of half-maximal effect)
Procedure, shortened: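 Cells of the KeratinoSens line were plated at 1,500 per well and left for 5 h before compound transfer from DMSO stocks. After a 23 h incubation (37 C, 5% CO2), CellTiter-Fluor was added. Signal was taken as fluorescence intensity 1 h later.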

[2] = Nuclear factor erythroid 2-related factor 2/antioxidant responsive element (Nrf2/ARE) small molecule agonists: luciferase reporter gene qHTS assay in human keratinocytes (AID 1919969); note: nearly all actives have a fitted effect of over 35% in size
[3] = target: Gonadotropin-releasing hormone receptor (Homo sapiens) (UniProt P30968); assay: Human gonadotropin-releasing hormone receptor (GnRHR) small molecule agonists, calcium flux assay in GnRHR-HEK293 cells (AID 1920063); note: nearly all actives have a fitted effect of over 35% in size
Procedure, shortened: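 Compounds dissolved in DMSO are pin-transferred onto dye-loaded GnRHR-HEK293 cells, which were seeded 18 h before at 37 C/5% CO2. Calcium signal is read as fluorescence intensity at 1 s intervals for 3 min.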

[4] = target: KiSS-1 receptor (Homo sapiens) (UniProt Q969F8); assay: Human kisspeptin (KISS1R) small molecule agonists, calcium flux assay in KISS1R-HEK293 cells (AID 1920064; active = well fitted curve in the direction sought with a large enough effect in the repeat runs; an effect the other way counts as inactive or inconclusive)
Procedure, shortened: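 Cell line: HEK293, stable human KISS1R. Dye loading 1 h at 37 C after 18 h culture. Read: kinetic fluorescence, 480/540 nm, 3 min at 1 s intervals.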

[5] = G protein-coupled receptor (GPCR) small molecule agonists, calcium flux assay: HEK293 wild type cell line counter screen (AID 1920065)
Procedure, shortened: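 Tox21 10K compounds, 15 concentrations each in triplicate, pin-transferred in DMSO onto dye-loaded cells; kinetic read at 480/540 nm for 3 min, 1 s intervals.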

[6] = p53 small molecule agonists, cell-based qHTS assay with rat liver microsomes (AID 1963578)
Procedure, shortened: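 Agonist mode in p53RE-bla reporter cells, with compounds co-incubated 16 h at 37 C alongside 0.5 mg/mL rat liver microsomes and 0.5 mg/mL NADPH (final), followed by a 2 h LiveBLAzer detection step.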

[7] = p53 small molecule agonists, cell-based qHTS assay: qHTS cell viability counter screen (AID 1963581); note: nearly all actives have a fitted effect of over 45% in size; note: potency is the fitted concentration of half-maximal effect
Procedure, shortened: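 ATP content measured by luminescence in HCT-116 p53RE-bla cells treated 16 h at 37 C, same wells as the reporter screen.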

[8] = cAMP Responsive Elements (CRE) small molecule agonists, cell-based qHTS assay (AID 1963590)
Procedure, shortened: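 HEK 293T cells stably bearing CRE-bla were plated at 2,000 cells per well and rested 18 h. Compounds, positive controls or DMSO were added for 3 h at 37 C. LiveBLAzer B/G substrate was then loaded for 2 h at room temperature.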

[9] = target: Beta-2 adrenergic receptor (Homo sapiens) (UniProt P07550); assay: Adrenergic beta2 receptor (ADRB2) small molecule antagonists, cell-based qHTS assay (AID 1963592); note: nearly all actives have a fitted effect of over 50% in size; note: potency is the fitted concentration of half-maximal effect
Procedure, shortened: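 Assay format: CHO-ADRB2 cells, 18-20hr seeding at 37C/5% CO2, then compound plus 1nM isoproterenol agonist mix for 0.5hr RT. Homogeneous time-resolved fluorescence cAMP detection after 1hr, expressed as 665/615 nm ratio.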

[10] = target: Beta-2 adrenergic receptor (Homo sapiens) (UniProt P07550); assay: Adrenergic beta2 receptor (ADRB2) small molecule agonists, cell-based qHTS assay (AID 1963593);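 note: CHO cells stably overexpressing human ADRB2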
Procedure, shortened: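 CHO cells stably over-expressing ADRB2 were plated overnight at 37C, then dosed with compounds plus a stimulation mix containing 100uM IBMX and 25uM Ro-20-1724 for 0.5hr at room temperature. cAMP was measured by HTRF competition, 1hr.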

[11] = target: D(2) dopamine receptor (Homo sapiens) (UniProt P14416); assay: Dopamine D2 receptor (DRD2) small molecule agonists, cell-based qHTS assay (AID 1963594); note: nearly all actives have a fitted effect of over 35% in size
Procedure, shortened: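 HEK293 cells stably expressing human DRD2, pre-treated with PDE inhibitor Ro20-1724 (0.1 mM final) and compound 10 min at room temperature, then stimulated with NKH477 (200nM […]) for 30 min. cAMP read by HTRF (665/620 nm).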

[12] = target: 5-hydroxytryptamine receptor 2A (Homo sapiens) (UniProt P28223); assay: 5-hydroxytryptamine receptor 2A (HTR2A) small molecule antagonists, cell-based qHTS assay (AID 1963586); note: nearly all actives have a fitted effect of over 45% in size; note: potency is the fitted concentration of half-maximal effect
Procedure, shortened: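 CHO cells stably expressing human HTR2A were plated for 18 h at 37 C, then loaded with calcium dye for 1 h. Compounds were preincubated 5 min at room temperature before DOI (4 nM solution) was added. Kinetic fluorescence was read for 3 min.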

[13] = target: 5-hydroxytryptamine receptor 2A (Homo sapiens) (UniProt P28223); assay: 5-hydroxytryptamine receptor 2A (HTR2A) small molecule agonists, cell-based qHTS assay (AID 1963587); note: nearly all actives have a fitted effect of over 30% in size; note: potency is the fitted concentration of half-maximal effect
Procedure, shortened: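 CHO cells stably expressing human HTR2A, plated 18 h, loaded with calcium dye 1 h at 37 C. Agonist mode: compounds added and intracellular calcium fluorescence recorded kinetically for 2 min at 1 sec intervals.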

[14] = target: Muscarinic acetylcholine receptor M1 (Homo sapiens) (UniProt P11229); assay: Cholinergic receptor muscarinic 1 (CHRM1) small molecule antagonists, cell-based qHTS assay (AID 1963588); note: nearly all actives have a fitted effect of over 40% in size; note: potency is the fitted concentration of half-maximal effect
Procedure, shortened: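 Compounds were tested at 15 concentrations in three independent runs. Dye-loaded CHRM1-CHO cells were exposed 5 min at room temperature before stimulation by acetylcholine added at 50nM. Intracellular calcium was read kinetically on FDSS for 3 min.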

[15] = target: Muscarinic acetylcholine receptor M1 (Homo sapiens) (UniProt P11229); assay: Cholinergic receptor muscarinic 1 (CHRM1) small molecule agonists, cell-based qHTS assay (AID 1963589); note: nearly all actives have a fitted effect of over 35% in size
Procedure, shortened: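 Homogeneous fluorescence calcium flux, agonist mode. Human M1-expressing CHO cells; compound dosed at 15 concentrations, three independent runs; signal sampled every 1 sec.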

[16] = target: D(2) dopamine receptor (Homo sapiens) (UniProt P14416); assay: Dopamine D2 receptor (DRD2) small molecule antagonists, cell-based qHTS assay (AID 1963595; active = well fitted inhibition curve with a large enough effect in the signal ratio in the repeat runs, with a control signal flat; the % refers to the signal ratio; note: potency is the fitted concentration of half-maximal effect)
Procedure, shortened: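 In this cell-based antagonist screen, compounds act for 10 min at room temperature before a 30 min challenge with 12 nM quinpirole and 200 nM NKH477. cAMP is quantified by HTRF competition in DRD2-HEK293 cells containing 0.1 mM Ro20-1724.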

[17] = p53 small molecule agonists, cell-based qHTS assay with rat liver microsomes: qHTS cell viability counter screen (AID 1963580); note: nearly all actives have a fitted effect of over 45% in size
Procedure, shortened: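 Cytotoxicity counter screen: intracellular ATP measured by CellTiter-Glo luminescence in the same wells as the beta-lactamase reporter read, on HCT-116 p53RE-bla cells exposed 16 h at 37 C to compounds with rat liver microsomes and NADPH, each 0.5 mg/mL final.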

[18] = p53 small molecule agonists, cell-based qHTS assay (AID 1963582; active = well fitted activation curve with a large enough effect in the signal ratio in the repeat runs, not every such curve was filed as active; the % refers to the signal ratio)
Procedure, shortened: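 16 h compound exposure (37 C) of p53 response element–bla cells, preceded by 5 h recovery at 37 C/5% CO2; read-out via LiveBLAzer B/G FRET substrate, 2 h RT, fluorescence intensity.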

[19] = cAMP Responsive Elements (CRE) small molecule antagonists, cell-based qHTS assay (AID 1963591; active = well fitted inhibition curve with a large enough effect in the signal ratio in the repeat runs, not every such curve was filed as active; the % refers to the signal ratio)
Procedure, shortened: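 First, CRE-bla HEK293T cells settled 18 h at 37 C. Next, compound and 0.25 uM final NKH477 were applied for 3 h. Last, LiveBLAzer B/G substrate was loaded for 2 h at room temperature.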

[20] = p53 small molecule agonists, cell-based qHTS assay with human liver microsomes: qHTS cell viability counter screen (AID 1963579); note: nearly all actives have a fitted effect of over 45% in size
Procedure, shortened: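 Metabolically activated exposure: compounds, human liver microsomes and NADPH (0.5 mg/mL final apiece) were added to p53RE-bla cells seeded 5 h earlier, left 16 h at 37 C, and then assessed for viability by CellTiter-Glo luminescence.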

Sequence of KiSS-1 receptor (Homo sapiens) (Q969F8 whole entry, looked up): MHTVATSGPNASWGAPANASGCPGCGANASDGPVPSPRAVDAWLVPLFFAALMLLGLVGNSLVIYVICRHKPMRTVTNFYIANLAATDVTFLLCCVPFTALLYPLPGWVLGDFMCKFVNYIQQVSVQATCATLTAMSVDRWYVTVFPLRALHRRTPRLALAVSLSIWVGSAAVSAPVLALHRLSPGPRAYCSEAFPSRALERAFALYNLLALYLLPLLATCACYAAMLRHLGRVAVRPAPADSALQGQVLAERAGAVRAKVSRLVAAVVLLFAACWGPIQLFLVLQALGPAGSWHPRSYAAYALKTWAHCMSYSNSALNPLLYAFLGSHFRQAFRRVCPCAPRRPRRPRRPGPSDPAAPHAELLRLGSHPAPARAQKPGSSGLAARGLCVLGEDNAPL
Sequence of Muscarinic acetylcholine receptor M1 (Homo sapiens) (P11229 whole entry, looked up): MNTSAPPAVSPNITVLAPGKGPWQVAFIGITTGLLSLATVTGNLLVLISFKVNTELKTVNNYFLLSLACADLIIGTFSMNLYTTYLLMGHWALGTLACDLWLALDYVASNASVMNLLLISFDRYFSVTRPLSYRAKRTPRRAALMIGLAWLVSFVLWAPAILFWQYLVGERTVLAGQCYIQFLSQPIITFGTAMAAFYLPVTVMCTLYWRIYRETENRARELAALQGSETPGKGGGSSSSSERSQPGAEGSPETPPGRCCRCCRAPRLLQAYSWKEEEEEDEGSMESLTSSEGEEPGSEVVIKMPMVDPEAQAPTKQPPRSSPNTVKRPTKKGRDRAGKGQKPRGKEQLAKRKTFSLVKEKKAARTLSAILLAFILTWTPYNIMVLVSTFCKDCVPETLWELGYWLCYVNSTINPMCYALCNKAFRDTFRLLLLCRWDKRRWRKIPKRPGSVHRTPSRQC
Sequence of D(2) dopamine receptor (Homo sapiens) (P14416 whole entry, looked up): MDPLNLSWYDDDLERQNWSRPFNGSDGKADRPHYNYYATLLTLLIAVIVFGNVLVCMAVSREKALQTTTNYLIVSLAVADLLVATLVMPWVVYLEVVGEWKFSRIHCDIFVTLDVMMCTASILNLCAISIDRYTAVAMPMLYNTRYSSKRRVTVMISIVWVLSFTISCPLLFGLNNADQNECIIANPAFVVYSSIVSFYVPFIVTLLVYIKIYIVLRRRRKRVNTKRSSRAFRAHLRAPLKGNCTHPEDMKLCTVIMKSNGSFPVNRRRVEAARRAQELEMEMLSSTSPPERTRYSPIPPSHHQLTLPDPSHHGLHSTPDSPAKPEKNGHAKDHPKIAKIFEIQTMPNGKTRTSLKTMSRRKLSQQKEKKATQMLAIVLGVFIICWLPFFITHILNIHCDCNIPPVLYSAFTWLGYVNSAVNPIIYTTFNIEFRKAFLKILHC
Sequence of 5-hydroxytryptamine receptor 2A (Homo sapiens) (P28223 whole entry, looked up): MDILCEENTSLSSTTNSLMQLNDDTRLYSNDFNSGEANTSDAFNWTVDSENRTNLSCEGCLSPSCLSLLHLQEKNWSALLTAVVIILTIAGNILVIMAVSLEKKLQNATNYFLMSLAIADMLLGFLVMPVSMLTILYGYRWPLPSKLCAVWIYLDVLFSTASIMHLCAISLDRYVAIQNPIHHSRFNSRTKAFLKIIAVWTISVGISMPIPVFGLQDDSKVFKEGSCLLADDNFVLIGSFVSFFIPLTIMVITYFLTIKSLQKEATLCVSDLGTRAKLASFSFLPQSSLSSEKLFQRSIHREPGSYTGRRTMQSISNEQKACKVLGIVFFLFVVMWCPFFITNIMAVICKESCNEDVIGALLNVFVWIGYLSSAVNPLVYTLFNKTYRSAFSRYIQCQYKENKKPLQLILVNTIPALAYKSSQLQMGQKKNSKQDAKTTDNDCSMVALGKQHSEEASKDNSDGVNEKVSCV
Sequence of Gonadotropin-releasing hormone receptor (Homo sapiens) (P30968 whole entry, looked up): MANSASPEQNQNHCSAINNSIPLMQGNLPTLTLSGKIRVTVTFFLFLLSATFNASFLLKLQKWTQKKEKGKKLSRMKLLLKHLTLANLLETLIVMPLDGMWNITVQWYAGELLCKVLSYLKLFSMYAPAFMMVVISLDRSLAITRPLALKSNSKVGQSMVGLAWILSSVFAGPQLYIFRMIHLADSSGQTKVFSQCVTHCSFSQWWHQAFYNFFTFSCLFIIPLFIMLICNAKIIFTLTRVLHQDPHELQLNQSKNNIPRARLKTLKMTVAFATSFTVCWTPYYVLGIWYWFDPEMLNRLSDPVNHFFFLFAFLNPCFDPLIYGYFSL
Sequence of Beta-2 adrenergic receptor (Homo sapiens) (P07550 whole entry, looked up): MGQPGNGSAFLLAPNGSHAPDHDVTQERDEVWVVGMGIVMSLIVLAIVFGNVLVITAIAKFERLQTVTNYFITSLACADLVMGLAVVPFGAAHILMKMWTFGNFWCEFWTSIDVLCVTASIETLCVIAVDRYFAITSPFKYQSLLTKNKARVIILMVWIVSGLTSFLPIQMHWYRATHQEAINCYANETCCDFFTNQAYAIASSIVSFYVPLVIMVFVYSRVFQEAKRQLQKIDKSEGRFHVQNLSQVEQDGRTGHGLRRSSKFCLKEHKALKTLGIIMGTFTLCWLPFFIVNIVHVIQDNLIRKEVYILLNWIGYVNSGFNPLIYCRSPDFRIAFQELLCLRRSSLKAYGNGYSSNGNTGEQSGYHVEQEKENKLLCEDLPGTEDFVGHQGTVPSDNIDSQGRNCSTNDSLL

| SMILES | Potency [1] | Potency [2] | Potency [3] | Potency [4] | Potency [5] | Potency [6] | Potency [7] | Potency [8] | Potency [9] | Potency [10] | Potency [11] | Potency [12] | Potency [13] | Potency [14] | Potency [15] | Potency [16] | Potency [17] | Potency [18] | Potency [19] | Potency [20] |
| --- | --- | --- | --- | --- | --- | --- | --- | --- | --- | --- | --- | --- | --- | --- | --- | --- | --- | --- | --- | --- |
| Cc1cc(C2CCCCC2)n(O)c(=O)c1 | 13.3 µM (active) | inactive | inactive | inactive | inactive | inactive | inactive | inactive | inactive | inactive | inactive |  |  |  |  |  |  |  |  |  |
| Cc1cc(CCN2CCN(c3nsc4ccccc34)CC2)cc2c1NC(=O)CC2(C)C | 48.6 µM (active) | inactive | inactive | inactive | inactive | inactive | 45.8 µM (active) |  | 34.4 µM (active) |  | inactive | inactive | inactive | 16.8 µM (active) | inactive | 0.243 µM (active) |  |  |  |  |
| CC[N+](C)(CC)CC | inactive | inactive | inactive | inactive | inactive |  | inactive | inactive | inactive | inactive | inactive | inactive | inactive | inactive | inactive | inactive | inactive | inactive | inactive |  |
| Nc1ccc(F)cc1F | inactive | inactive | inactive | inactive | inactive |  | inactive | inactive | inactive |  | inactive |  | inactive | inactive | inactive | inactive |  | inactive | inactive | inactive |
| CCCOc1ccc2c(c1)CC[C@@H]1[C@@H]2CC[C@]2(C)C(OC)CC[C@@H]12 (stereo partly drawn) | inactive | inactive | inactive | inactive | inactive | inactive | inactive | inactive | inactive | inactive | inactive | inactive | inactive | inactive | inactive |  | inactive | inactive | inactive | inactive |
| CC(S)C(C)S (stereo not drawn) | inactive | inactive | inactive | inactive | inactive | inactive | inactive | inactive | inactive | inactive | inactive | inactive | inactive | inactive | inactive | inactive | inactive | inactive | inactive | inactive |
| C[C@]12CC[C@H]3C(=CCc4cc(O)ccc43)[C@@H]1CCC2=O | inactive | inactive | inactive | inactive | inactive |  | inactive | inactive | inactive | inactive | inactive | inactive |  | inactive | inactive | inactive | inactive | inactive |  | inactive |
| CCCC(CCC)(C(=O)OCC)C(=O)OCC | inactive | inactive | inactive | inactive | inactive | inactive | inactive | inactive | inactive |  |  | 3.26 µM (active) | 1.69 µM (active) | inactive | inactive |  | inactive | inactive | inactive | inactive |
| CC1CC(=O)NN=C1c1ccc(NCC(C)(C)NCC(O)COc2cc(Cl)ccc2C#N)cc1 (stereo not drawn) | inactive | inactive | inactive | inactive | inactive | inactive | inactive |  | 5.31 µM (active) |  |  | inactive | inactive | inactive | inactive |  | inactive | inactive |  | inactive |
| CC(=O)OC(C(=O)c1ccccc1)c1ccccc1 (stereo not drawn) | inactive | inactive | inactive | inactive | inactive | inactive | inactive | inactive | inactive |  | inactive | 0.0011 µM (active) | inactive | inactive | inactive | inactive | inactive | inactive | inactive | inactive |
| CCOc1ccccc1OCC1CNCCO1 (stereo not drawn) | inactive | inactive | inactive | inactive | inactive | inactive | inactive | inactive |  |  |  |  |  |  | inactive | inactive | inactive | inactive | inactive | inactive |
| O=C(O)[C@H](O)c1ccccc1 | inactive | inactive | inactive | inactive | inactive | inactive | inactive | inactive | inactive | inactive | inactive | inactive | inactive | inactive | inactive | inactive | inactive | inactive | inactive | inactive |
| C=C(C)C(=O)OCCOC1CC2CC1C1C=CCC21 (stereo not drawn) | inactive | inactive | inactive | inactive | inactive | inactive | inactive | inactive | inactive | inactive |  |  | inactive | inactive | inactive | inactive | inactive | inactive |  | inactive |
| OCCCS | inactive | inactive | inactive | inactive | inactive | inactive | inactive | inactive |  | inactive |  | inactive | inactive | inactive | inactive |  | inactive | inactive | inactive | inactive |
| CC(=O)/C=C/C=C1/C2CCC(C2)C1(C)C (stereo not drawn) | inactive | inactive | inactive | inactive | inactive | inactive | inactive | inactive | inactive |  | inactive | inactive | inactive | inactive | inactive | inactive | inactive | inactive | inactive | inactive |
